Test [1] is described as follows: qHTS assay to identify small molecule antagonists of the estrogen related receptor (ERR) signaling pathway - cell viability counter screen (AID 1224818).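 Further: viability measured after 17.5 h of compound exposure.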 The conditions noted are these: ERR reporter cell line viability counter screen; series mostly up to 46.1 µM. In short, it runs like this: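 After a 6 h pre-incubation, ERR cells were dosed by pin tool with compounds, positive/negative controls or DMSO alone. Following 17.5 h at 37 C and 30 min with CellTiter-Fluor, fluorescence was recorded.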
In general terms: qHTS replaces the single test concentration by a dilution series.

Test [2] in a line: qHTS assay to identify small molecule antagonists of the estrogen related receptor (ERR) signaling pathway (AID 1224819;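 further: luminescence from an ERR-driven luciferase reporter measured with One-Glo reagent; nearly all actives have a fitted effect of over 50% in size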). As to conditions: ERR reporter cell line, luciferase inhibition; series mostly up to 46.1 µM. An outline of the steps: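 Luminescence readout (One-Glo, 30 min, RT) of ERR cell line after 18 h compound exposure at 37 C; cells seeded 2,000/well, pre-incubated 6 h, compounds pinned from DMSO stocks.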

Test [3] in a line: qHTS assay to identify small molecule agonists of the estrogen related receptor (ERR) signaling pathway (AID 1224820). As to conditions: ERR reporter cell line, luciferase agonist mode; series mostly up to 46.1 µM. An outline of the steps:
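ERR reporter cells (NTP line) plated 2,000/well, incubated 6 h at 37 C/5% CO2, then pinned with compounds in DMSO and held 18 h at 37 C. One-Glo added; luminescence read after 30 min at room temperature.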

Test [4] deals with estrogen-related receptor alpha (ERRalpha) with PGC-1alpha coactivator, human. The test is described as follows: qHTS assay to identify small molecule antagonists of the estrogen related receptor signaling pathway with the pleiotropic PPARgamma coactivator (PGC) (AID 1224821; calls by dose curve; further: nearly all actives have a fitted effect of over 50% in size; further: potency means the concentration at half of the fitted maximal effect). As to conditions: ERR/PGC reporter cell line, luciferase, antagonist mode; series mostly up to 46.1 µM. An outline of the steps:
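Cells engineered for PGC/ERR signalling (line from NTP) were plated 6 h at 37 C/5% CO2, then exposed to DMSO-dissolved compound for 18 h at 37 C. Luciferase activity was read by One-Glo luminescence after 30 min at room temperature.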

Test [5] can be described thus: qHTS assay to identify small molecule antagonists of the estrogen related receptor signaling pathway with the pleiotropic PPARgamma coactivator (PGC) cell viability counter screen (AID 1224822; further: potency means the concentration at half of the fitted maximal effect;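 further: viability read after 17.5 h compound exposure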). The conditions noted are these: ERR/PGC reporter cell line viability counter screen; series mostly up to 46.1 µM. In short, it runs like this:
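PGC/ERR cells were plated at 2,000 per well and allowed 6 h to settle before compound addition. Following 17.5 h at 37 C, CellTiter-Fluor reagent was added and fluorescence was read 30 min later.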

The nature of test [6]: qHTS assay to identify small molecule agonists of the estrogen related receptor signaling pathway with the pleiotropic PPARgamma coactivator (PGC) (AID 1224823). As to conditions: ERR/PGC reporter cell line, luciferase agonist mode; series mostly up to 46.1 µM. An outline of the steps:
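PGC/ERR reporter cells were seeded, rested 6 h at 37 C/5% CO2, then exposed to compounds in DMSO by pin transfer for 18 h at 37 C. Luciferase activity was read as luminescence after One-Glo reagent and 30 min at room temperature.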

Each structure is given as a SMILES string. Records with an inconclusive call do not appear. Activity calls are given as the source filed them. Unless noted, the call rests on the fitted dose curve; in most records, active means well fitted curve in the direction sought with a large enough effect in the repeat runs; inconclusive means weak or mixed curves; inactive means no such curve, though single readings can be large; an effect the other way counts as inactive or inconclusive.

As to `CN(CC[C@@H](Oc1ccc(C(F)(F)F)cc1)c1ccccc1)CC(=O)O`, the Potency entry in test [1], in test [2], in test [3], in test [4], in test [5] and in test [6] was “inactive” throughout.
Turning to `S=C(Nc1ccccc1)Nc1nccs1`, the Potency result in test [1], in test [2], in test [3] and in test [6] was “inactive” in each case. In addition, the Potency in test [4] was 810 nM (active); in test [5] it was 335 nM (active).
Turning to `C=C/C(C)=C/[C@@]1(C)SC(=O)C(C)=C1O`, the Potency entry in test [1], in test [2], in test [3], in test [4], in test [5] and in test [6] was “inactive” each time.

The record behind these values is PubChem BioAssay (Tox21).
